PubChem BioAssay AID686979 (National Center for Advancing Translational Sciences (NCATS), 2013)
Screen size: about 420,000 compounds; about 50,000 (12%) were called active. About 26% were inconclusive and are not listed. Only a selection was taken, and actives are over-represented in it overall. Unmarked numbers belong to inactive results. Calls follow the shape of the dose curve; as a rule, active = well fitted inhibition curve with a large enough effect; inconclusive = small, poorly fitted or top-dose-only effect; inactive = flat fitted curve, though single readings scatter.

assay: qHTS for Inhibitors of human tyrosyl-DNA phosphodiesterase 1 (TDP1): qHTS in cells in presence of CPT; conditions: chicken DT40 Tdp1-/-;hTDP1 cells + 20 nM CPT, ATP luminescence, 48 h; series mostly up to 46.2 µM; activity change, negative = growth inhibition: at the top concentration; also: nearly all actives have a fitted effect of over 55% in size
How it was run: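 Cell growth measured by CellTiter-Glo luminescence after a minimum 48 h, 37 C compound exposure with 20 nM CPT in Tdp1-knockout DT40 cells stably expressing hTDP1, seeded 400/well; qHTS titration format.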
% is scaled to controls: 0 for no effect and ±100 for the full control effect; potency is read from the fitted curve at half-maximal effect.

Row | SMILES | activity change, negative = growth inhibition | Potency
1 | OC[C@@H]1CN(Cc2ccc(-c3ccccc3)cc2)C[C@H](n2cnc3c(NC4CCCC4)ncnc32)O1 |  | 1.03 µM (active)
2 | CCOC(=O)CSc1nnc(-c2ccc([N+](=O)[O-])cc2)o1 | 0.129% | 
3 | CC[C@@H]1CCCCc2ccccc2[C@@H](C(=O)C[C@H](O)CC(C)=O)OC1=O | -10.9% | 
4 | CCOc1[nH]n(-c2ccc(Cl)cc2)c(=O)c1C=Nc1ccc(O)cc1 |  | 5.8 µM (active)
5 | Cc1ccc(S(=O)(=O)N2[C@@H](c3ccc(Br)cc3)C(C(=O)O)=C[C@H]2CC2CCCC2)cc1 | 3.8% | 
6 | CC1=C(C(=O)N(C)C)CC(CC(=O)NCCc2ccccn2)C(=O)N1CCC1=CCCCC1 (stereo not given) | 5.55% | 
7 | CC(C)C(NS(=O)(=O)c1cccs1)C(=O)Nc1nc(C(C)(C)C)cs1 (stereo not given) |  | 16.4 µM (active)
8 | Fc1ccccc1CNC(=S)Nc1ccc(Cl)cc1 |  | 20.6 µM (active)
9 | CCCN(CC(=O)Nc1ccc(OC)c(OC)c1)CC(=O)Nc1ccc(F)c(F)c1F | -0.473% | 
10 | COc1ccc2oc(=N)c(C(=O)Nc3ccc(Br)cc3)cc2c1 | 2.51% | 
11 | O=C(c1ccco1)N1CCN(C(=O)c2cc(-c3ccccc3F)no2)CC1 | -22.9% | 
12 | C[C@@H]1CN(Cc2ccc3c(c2)CN(Cc2ccc(Oc4ncccn4)cc2)CCO3)C[C@H](C)O1 | -11.8% [at 9.04 µM] | 
13 | C=CC1C(OC2OC(CO)C(O)C(O)C2O)OC=C(C(=O)OC)C1CC1CC(=O)CC(CC(=O)CCc2ccc(O)cc2)O1 (stereo not given) | -3.31% | 
14 | Cc1occc1-c1nnc(SCC(=O)NC2CCCCC2)o1 | -8.72% | 
15 | Nc1cc2c(cc1Br)-c1ccc(F)cc1C2=O | -14.1% | 
16 | Cc1ccc(S(=O)(=O)NCCCn2ccnc2)cc1C(=O)NC(C)C | -3.13% | 
17 | CCOc1ccc(S(=O)(=O)N2CCC(C(=O)OCc3ccc(OC)cc3)CC2)cc1 | -15.7% | 
18 | Cc1cccc(N(CC(=O)N2CCCC2)S(C)(=O)=O)c1C |  | inactive
19 | COCC1CCCCN1C(=O)c1cc(COc2ccc(C)c(C)c2)on1 (stereo not given) |  | 20.6 µM (active)
20 | Cc1ccn(CC(=O)NC2CCCN(Cc3ccccc3F)C2)n1 (stereo not given) | 6.73% | 
21 | CCc1nnc(NC(=O)C2CCCN2S(=O)(=O)c2ccccc2)s1 (stereo not given) | -10.1% | 
22 | O=C(c1ccc2c(c1)OCO2)N1CCOCC1 | -11.9% | 

Row | SMILES | activity change, negative = growth inhibition | Potency
23 | O=[N+]([O-])c1ccccc1NCc1ccccc1Cl | 12.7% | 
24 | CNC(=S)NNC(=O)c1sccc1OCc1ccccc1 | -5.88% | 
25 | O=C(Nc1cc(Cl)cc(Cl)c1)c1ccc2c(c1)N(Cc1cccc(Cl)c1)C(=O)c1ccccc1S2=O (stereo not given) |  | 3.66 µM (active)
26 | Cc1ccnc(SCC(=O)Nc2cccc(S(=O)(=O)N3CCOCC3)c2)n1 | -17.4% | 
27 | COc1ccccc1C1C(C(=O)N2CCCCC2)=C(C)Nc2nc3ccccc3n21 (stereo not given) | -13.4% | 
28 | CC(C)[C@H](NC(=O)OCc1ccccc1)C(=O)OCc1ccccc1 | 5.67% | 
29 | CC(=O)c1nn(-c2cccc(C(F)(F)F)c2)c(=O)[nH]c1=O | -7.71% | 
30 | O=C1CCCc2c1nc(-c1cccc(Cl)c1)n2O | -22.1% | 
31 | Cc1noc(C)c1NC(=O)Nc1ccc2c(c1)C(=O)N([C@H](C)CO)C[C@H](C)[C@@H](CN(C)C(=O)Nc1ccccc1)O2 | 4.33% | 
32 | COc1ccc(CCNc2nc(C)cc(C)n2)cc1OC | 1.65% | 
33 | CN(C)CCNC(=O)c1ccc(Cl)c2cc3ccccc3nc12 |  | 0.164 µM (active)
34 | CC(C)(C)C1CCC(NC(=O)c2cnn3c2NC(=C2CC2)C=C3C(F)F)CC1 (stereo not given) |  | 10 µM (active)
35 | O=S(=O)(c1ccc(Br)cc1)c1nnn2c1nc(NC1CCCCCC1)c1sccc12 | -0.255% | 
36 | Cc1nn(C(C)(C)C)c(OC(=O)CC(C)C)c1S(=O)(=O)c1ccccc1 | -23.6% | 
37 | O=[N+]([O-])c1ccc(F)cc1Oc1nc(-c2cccnc2)nc2ccccc12 |  | 18.4 µM (active)
38 | Cc1nn(-c2ccccn2)c2c1C(c1ccncc1)C1=C(CC(C)(C)CC1=O)N2 (stereo not given) |  | 29.1 µM (active)
39 | COc1ccc(CNC(=O)CN(c2ccc(OC)c(Cl)c2)S(=O)(=O)c2ccc(C)cc2)cc1 |  | 25.9 µM (active)
40 | CC(C)Cc1nnc(NC(=O)CCc2ccccc2)s1 | -0.358% | 
41 | COC(=O)C1(C)NC(c2ccc(F)cc2)C2C(=O)N(c3ccccc3)C(=O)C21 (stereo not given) | 10% | 
42 | Cc1cccc(C)c1N1CCN(S(=O)(=O)N2CCCCC2)CC1 | -11.1% | 
43 | CC(=O)c1cccc(NC(=O)C2CCCN(S(=O)(=O)c3cccc4nonc34)C2)c1 (stereo not given) | -20.4% | 
44 | NS(=O)(=O)c1cccnc1Nc1cccc(Cl)c1 | -0.722% | 

Row | SMILES | activity change, negative = growth inhibition | Potency
45 | COc1ccc(CNCCCNCc2ccc(OC)c(OC)c2)cc1OC | -9.22% | 
46 | Cc1noc(C)c1S(=O)(=O)N(C)Cc1ccccc1 | -6.12% | 
47 | O=C(NCCCO)C(=O)Nc1c2c(nn1-c1ccccc1)CSC2 | -5.46% | 
48 | Cn1cc(C(=O)c2ccc(Cl)cc2Cl)cc1C(=O)NN | -12% | 
49 | CCn1ccnc1C[C@@H]1COc2ccccc2O1 | -1.49% | 
50 | COc1ccc(/C=N/N=C2/C(=O)Nc3ccccc32)cc1O | -26.3% | 
51 | Cc1ccc(S(=O)(=O)c2cc3c(=O)n4cccc(C)c4nc3n(CCc3ccccc3)c2=N)cc1C | 0.286% | 
52 | COc1ccc(N2CCN(C(=O)C3CCN(S(=O)(=O)c4ccc(C)cc4)CC3)CC2)cc1 | -12.3% | 
53 | COc1ccccc1C(=O)NC(CCSC)C(=O)N1CCN(C(C)=O)CC1 (stereo not given) | -0.07% | 
54 | CCOc1ccc(/C=N\NC(=O)c2c(C)nc3cc(C)ccn23)cc1 | 2% | 
55 | CC(=O)Nc1cncc(-c2ccccc2CO)n1 | 17.6% | 
56 | Cc1cc(C)cc(NC(=O)Cn2cnc3c(nnn3Cc3ccc(F)cc3)c2=O)c1 | -5.08% | 
57 | Oc1ccc(Cl)c2c1CCC2 | -11.1% | 
58 | COCCNc1ncnc2c1nc1n2CCCC1 | -12.6% | 
59 | O=C(CCc1ccccc1)NNC(=O)c1ccc(Br)cc1 |  | inactive
60 | Cc1ccc(-c2cc(C(=O)NN)n[nH]2)o1 | -2.74% | 
61 | COc1ccc(-c2cc(C(F)(F)F)nc(NCc3cccnc3)n2)cc1 | -5.03% | 
62 | O=C(Nc1c(-c2ccc(F)cc2)nc2ccccn12)c1cccc(F)c1 |  | 20.6 µM (active)
63 | Cc1nn(C)c(C)c1NS(=O)(=O)c1ccc(OC(F)(F)F)cc1 |  | 23.1 µM (active)
64 | CC(=O)NC(=O)c1ccccc1O | 1.83% | 
65 | Cc1cccc(OCCC(=O)OCc2csc(CC(=O)Nc3ccccc3C)n2)c1 | -16.9% | 
